Results as given in the supplement of paper PMC10849652.
Of roughly 8,800 targets only a part is listed; those with a hit were picked by preference. About 0.5% of all pairs of compound and target were hits.

How the values were obtained:
Experiment in all cases: log2 fold change, soluble protein after heating vs DMSO (PISA); higher = thermal stabilisation; K562 lysate, 10 uM; active = over 0.2 and 3.5 SD of the protein, either way, in both replicates (recomputed)
nilotinib = compound: Cc1cn(-c2cc(NC(=O)c3ccc(C)c(Nc4nccc(-c5cccnc5)n4)c3)cc(C(F)(F)F)c2)cn1 [nilotinib]
In short: (§1)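 A 30 min treatment with 10 μM compound was applied to crude K562 extract at 1 mg/mL protein in PBS pH 7.4 with 1 mM MgCl2. Heating for 3 min spanned 48°C-58°C, after which aliquots were pooled, adjusted to 0.5% NP-40 at 4°C and spun at 21,000xg for 90 min. TMTpro 16plex LC-MS/MS of the supernatant, with channel sums equalised, gave values recorded as log-two fold change in thermal stability against solvent controls, from duplicates.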

[1] = compound: Cc1nc(Nc2n[nH]c3c2CN(C(=O)N[C@H](CN(C)C)c2ccccc2)C3(C)C)c2sccc2n1
In short: as §1

dasatinib = compound: Cc1nc(Nc2ncc(C(=O)Nc3c(C)cccc3Cl)s2)cc(N2CCN(CCO)CC2)n1 [dasatinib]
In short: as §1

[2] = compound: Cc1ncc(-c2ccnc(Nc3ccc(S(C)(=O)=O)cc3)n2)n1C(C)C
In short: as §1

[3] = compound: Cn1cc(-c2ccc3c(c2)CCN3C(=O)Cc2cccc(C(F)(F)F)c2)c2c(N)ncnc21
In short: as §1

quisinostat = compound: Cn1cc(CNCC2CCN(c3ncc(C(=O)NO)cn3)CC2)c2ccccc21 [quisinostat]
In short: as §1

tipifarnib = compound: Cn1cncc1[C@@](N)(c1ccc(Cl)cc1)c1ccc2c(c1)c(-c1cccc(Cl)c1)cc(=O)n2C [tipifarnib]
In short: as §1

[4] = compound: NC(=O)Nc1cc(-c2cccc(F)c2)sc1C(=O)N[C@H]1CCCNC1
In short: as §1

[5] = compound: NC(=O)c1cnc(N[C@@H]2CCCC[C@@H]2N)nc1Nc1cccc(-n2nccn2)c1
In short: as §1

[6] = compound: NC1(c2ccc(-c3nc4ccn5c(=O)[nH]nc5c4cc3-c3ccccc3)cc2)CCC1
In short: as §1

Measured: log2 fold change

PCBP2 isoform 8 (UniProt Q15366)
inactive: nilotinib 0.059 | [1] 0.069 | dasatinib -0.057 | [2] 0.04 | [3] 0.003 | quisinostat 0.133 | tipifarnib 0.015 | [4] 0.055 | [5] -0.091 | [6] -0.049

PHC1 (UniProt P78364)
UniProt P78364, sequence (P78364 whole entry, looked up): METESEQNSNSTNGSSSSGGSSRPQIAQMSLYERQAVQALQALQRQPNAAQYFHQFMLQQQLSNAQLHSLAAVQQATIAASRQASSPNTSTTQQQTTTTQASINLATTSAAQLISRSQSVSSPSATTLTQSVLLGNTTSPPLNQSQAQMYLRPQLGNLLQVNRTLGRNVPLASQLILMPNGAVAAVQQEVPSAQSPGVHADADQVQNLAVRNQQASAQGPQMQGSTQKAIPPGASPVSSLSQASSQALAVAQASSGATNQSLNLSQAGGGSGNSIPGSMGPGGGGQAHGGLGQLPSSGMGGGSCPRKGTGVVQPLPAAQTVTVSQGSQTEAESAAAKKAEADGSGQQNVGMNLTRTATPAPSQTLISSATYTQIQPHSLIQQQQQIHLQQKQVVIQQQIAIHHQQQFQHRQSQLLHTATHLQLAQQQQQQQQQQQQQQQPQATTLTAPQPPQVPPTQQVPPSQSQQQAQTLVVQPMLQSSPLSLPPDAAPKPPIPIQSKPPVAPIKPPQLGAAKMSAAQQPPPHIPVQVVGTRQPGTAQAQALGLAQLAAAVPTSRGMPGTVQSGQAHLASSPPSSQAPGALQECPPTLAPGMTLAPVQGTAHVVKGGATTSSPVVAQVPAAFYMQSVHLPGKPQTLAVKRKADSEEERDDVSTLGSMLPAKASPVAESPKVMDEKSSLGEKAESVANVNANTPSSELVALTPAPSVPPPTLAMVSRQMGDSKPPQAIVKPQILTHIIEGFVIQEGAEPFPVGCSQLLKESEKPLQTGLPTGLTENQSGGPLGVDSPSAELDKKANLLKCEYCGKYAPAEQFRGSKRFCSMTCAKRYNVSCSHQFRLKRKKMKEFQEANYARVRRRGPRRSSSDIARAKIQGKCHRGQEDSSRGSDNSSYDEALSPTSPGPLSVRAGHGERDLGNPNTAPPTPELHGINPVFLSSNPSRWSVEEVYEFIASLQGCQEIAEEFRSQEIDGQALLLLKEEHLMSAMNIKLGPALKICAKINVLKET
inactive: nilotinib 0.054 | [1] 0.023 | dasatinib 0.087 | [2] -0.024 | [3] -0.049 | quisinostat -0.003 | tipifarnib -0.02 | [4] 0.003

PXMP4 (UniProt Q9Y6I8)
inactive: nilotinib -0.011 | [1] 0.014 | dasatinib 0.078 | [2] 0.013 | [3] -0.092 | quisinostat -0.146 | [4] 0.018 | [5] -0.018 | [6] -0.215
active: tipifarnib 0.846

PCF11 (UniProt O94913)
inactive: nilotinib -0.003 | [1] -0.001 | dasatinib -0.042 | [2] 0.023 | [3] -0.017 | quisinostat -0.004 | tipifarnib -0.029 | [4] 0.019 | [5] -0.013 | [6] -0.012

PDIA4 (UniProt P13667)
UniProt P13667, sequence (P13667 whole entry, looked up): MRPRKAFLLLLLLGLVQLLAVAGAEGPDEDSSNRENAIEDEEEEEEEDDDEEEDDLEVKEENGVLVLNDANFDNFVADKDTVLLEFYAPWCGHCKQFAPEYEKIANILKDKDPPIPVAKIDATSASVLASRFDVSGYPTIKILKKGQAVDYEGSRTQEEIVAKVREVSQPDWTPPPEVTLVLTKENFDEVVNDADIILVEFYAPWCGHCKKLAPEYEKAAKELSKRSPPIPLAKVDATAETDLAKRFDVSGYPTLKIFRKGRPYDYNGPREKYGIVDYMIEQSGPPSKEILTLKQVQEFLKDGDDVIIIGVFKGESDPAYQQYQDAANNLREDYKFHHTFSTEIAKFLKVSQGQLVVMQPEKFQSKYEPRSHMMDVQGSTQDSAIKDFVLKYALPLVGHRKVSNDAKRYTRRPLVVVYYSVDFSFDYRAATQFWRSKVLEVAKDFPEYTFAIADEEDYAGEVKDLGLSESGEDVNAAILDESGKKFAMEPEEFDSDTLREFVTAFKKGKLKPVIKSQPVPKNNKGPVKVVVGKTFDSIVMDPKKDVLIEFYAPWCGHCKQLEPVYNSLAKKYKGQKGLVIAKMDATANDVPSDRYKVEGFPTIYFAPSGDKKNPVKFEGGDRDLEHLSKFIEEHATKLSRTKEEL
inactive: nilotinib 0.008 | [1] -0.006 | dasatinib 0.006 | [2] 0.014 | [3] 0.004 | quisinostat 0.154 | tipifarnib 0.029 | [4] -0.004 | [5] -0.02 | [6] 0.008

PRAME (UniProt P78395)
UniProt P78395, sequence (P78395 whole entry, looked up): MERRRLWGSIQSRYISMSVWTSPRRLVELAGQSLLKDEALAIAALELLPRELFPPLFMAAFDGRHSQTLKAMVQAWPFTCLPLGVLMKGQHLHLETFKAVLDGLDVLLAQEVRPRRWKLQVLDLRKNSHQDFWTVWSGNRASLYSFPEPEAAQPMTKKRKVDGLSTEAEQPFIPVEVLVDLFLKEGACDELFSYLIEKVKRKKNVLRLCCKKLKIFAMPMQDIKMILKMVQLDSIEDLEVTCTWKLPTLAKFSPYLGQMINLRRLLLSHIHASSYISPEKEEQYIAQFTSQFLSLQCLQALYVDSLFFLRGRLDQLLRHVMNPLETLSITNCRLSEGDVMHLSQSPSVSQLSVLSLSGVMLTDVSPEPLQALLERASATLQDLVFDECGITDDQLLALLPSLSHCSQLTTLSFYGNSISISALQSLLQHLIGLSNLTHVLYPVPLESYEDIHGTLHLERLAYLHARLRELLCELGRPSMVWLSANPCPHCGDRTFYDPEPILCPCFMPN
inactive: nilotinib 0.028 | [1] 0.005 | dasatinib -0.004 | [2] 0.001 | [3] -0.017 | quisinostat -0.081 | tipifarnib -0.007 | [4] 0.053 | [5] -0.01 | [6] -0.006

POMP (UniProt Q9Y244)
UniProt Q9Y244, sequence (Q9Y244 whole entry, looked up): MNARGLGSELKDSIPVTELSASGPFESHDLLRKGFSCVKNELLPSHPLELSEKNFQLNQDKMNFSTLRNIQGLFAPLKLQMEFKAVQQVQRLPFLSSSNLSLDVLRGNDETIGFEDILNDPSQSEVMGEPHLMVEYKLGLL
active: [2] 0.301
inactive: nilotinib 0.021 | [1] 0.057 | dasatinib 0.048 | [3] 0 | quisinostat -0.054 | tipifarnib -0.046 | [4] -0.007 | [5] 0.039 | [6] -0.002

PRKRA (UniProt O75569)
UniProt O75569, sequence (O75569 whole entry, looked up): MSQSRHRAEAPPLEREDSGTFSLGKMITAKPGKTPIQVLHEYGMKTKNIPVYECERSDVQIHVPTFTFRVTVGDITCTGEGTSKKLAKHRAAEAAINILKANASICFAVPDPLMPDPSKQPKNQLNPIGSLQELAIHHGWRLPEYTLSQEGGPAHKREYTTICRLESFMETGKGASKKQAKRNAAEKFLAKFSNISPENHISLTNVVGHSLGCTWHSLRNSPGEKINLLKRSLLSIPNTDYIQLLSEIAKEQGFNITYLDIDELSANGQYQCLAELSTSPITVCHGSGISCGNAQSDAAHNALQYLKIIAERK
inactive: nilotinib 0 | [1] -0.001 | dasatinib -0.01 | [2] 0.034 | [3] 0.029 | quisinostat -0.058 | tipifarnib 0.016 | [4] 0.036 | [5] 0.012 | [6] -0.043

PRIM2 (UniProt P49643)
UniProt P49643, sequence (P49643 whole entry, looked up): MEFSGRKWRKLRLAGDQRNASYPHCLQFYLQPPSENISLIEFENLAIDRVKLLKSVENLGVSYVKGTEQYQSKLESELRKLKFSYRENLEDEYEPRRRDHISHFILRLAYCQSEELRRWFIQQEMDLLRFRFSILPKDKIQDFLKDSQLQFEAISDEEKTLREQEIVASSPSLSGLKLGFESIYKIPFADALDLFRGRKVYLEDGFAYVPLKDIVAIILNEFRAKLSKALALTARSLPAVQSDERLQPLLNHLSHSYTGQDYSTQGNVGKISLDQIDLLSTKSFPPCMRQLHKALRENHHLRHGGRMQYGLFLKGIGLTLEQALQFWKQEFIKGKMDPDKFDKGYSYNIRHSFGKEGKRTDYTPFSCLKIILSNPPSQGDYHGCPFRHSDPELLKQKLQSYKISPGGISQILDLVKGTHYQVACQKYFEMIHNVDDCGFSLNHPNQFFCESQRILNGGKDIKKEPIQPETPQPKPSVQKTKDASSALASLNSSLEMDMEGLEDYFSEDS
inactive: nilotinib 0.052 | [1] 0.007 | dasatinib -0.038 | [2] -0.012 | [3] 0.02 | quisinostat -0.027 | tipifarnib -0.037 | [4] 0.018 | [5] -0.001 | [6] -0.021

PPOX (UniProt P50336)
inactive: nilotinib 0.227 | [1] -0.001 | dasatinib 0.086 | [2] 0.054 | [3] -0.004 | quisinostat 0.129 | tipifarnib -0.012 | [4] -0.019 | [5] -0.008 | [6] -0.036

POLR2F (UniProt P61218)
inactive: nilotinib 0.023 | [1] -0.019 | dasatinib 0.274 | [2] 0.107 | [3] -0.015 | quisinostat -0.034 | tipifarnib 0.015 | [4] 0.008 | [5] -0.052 | [6] -0.021

PIGO (UniProt Q8TEQ8)
UniProt Q8TEQ8, sequence (Q8TEQ8 whole entry, looked up): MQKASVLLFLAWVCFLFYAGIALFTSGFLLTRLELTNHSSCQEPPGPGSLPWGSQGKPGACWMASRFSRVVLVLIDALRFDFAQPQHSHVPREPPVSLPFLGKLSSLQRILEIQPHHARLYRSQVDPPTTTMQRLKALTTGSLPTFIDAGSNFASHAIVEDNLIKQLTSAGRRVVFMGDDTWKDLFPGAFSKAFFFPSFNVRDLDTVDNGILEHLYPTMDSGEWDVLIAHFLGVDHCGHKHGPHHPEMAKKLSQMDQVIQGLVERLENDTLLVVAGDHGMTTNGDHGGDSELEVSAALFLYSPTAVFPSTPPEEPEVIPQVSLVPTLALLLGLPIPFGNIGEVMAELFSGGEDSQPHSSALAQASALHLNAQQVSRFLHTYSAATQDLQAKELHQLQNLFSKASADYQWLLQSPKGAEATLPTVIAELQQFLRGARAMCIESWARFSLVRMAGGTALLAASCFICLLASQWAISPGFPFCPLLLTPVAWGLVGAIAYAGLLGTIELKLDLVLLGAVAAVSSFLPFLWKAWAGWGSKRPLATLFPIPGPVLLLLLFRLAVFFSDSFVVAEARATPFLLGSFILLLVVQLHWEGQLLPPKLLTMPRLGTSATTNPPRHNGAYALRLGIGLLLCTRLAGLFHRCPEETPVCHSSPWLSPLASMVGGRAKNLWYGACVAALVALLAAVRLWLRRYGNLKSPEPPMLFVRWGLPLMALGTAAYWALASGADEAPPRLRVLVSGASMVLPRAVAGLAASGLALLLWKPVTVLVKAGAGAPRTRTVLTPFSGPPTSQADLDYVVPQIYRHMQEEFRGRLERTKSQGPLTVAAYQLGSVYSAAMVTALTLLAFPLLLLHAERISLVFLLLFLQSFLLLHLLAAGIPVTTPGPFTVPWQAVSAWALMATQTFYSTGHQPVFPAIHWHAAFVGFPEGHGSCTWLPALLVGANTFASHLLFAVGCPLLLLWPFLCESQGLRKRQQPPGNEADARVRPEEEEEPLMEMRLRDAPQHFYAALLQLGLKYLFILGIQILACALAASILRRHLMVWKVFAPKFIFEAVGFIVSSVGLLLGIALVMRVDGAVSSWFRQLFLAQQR
inactive: nilotinib -0.019 | [1] 0.055 | dasatinib -0.032 | [2] -0.19 | [3] 0.079 | quisinostat -0.119 | tipifarnib 0.013 | [4] 0.301 | [5] 0.059 | [6] 0.041

PTPN2 (UniProt P17706)
UniProt P17706, sequence (P17706 whole entry, looked up): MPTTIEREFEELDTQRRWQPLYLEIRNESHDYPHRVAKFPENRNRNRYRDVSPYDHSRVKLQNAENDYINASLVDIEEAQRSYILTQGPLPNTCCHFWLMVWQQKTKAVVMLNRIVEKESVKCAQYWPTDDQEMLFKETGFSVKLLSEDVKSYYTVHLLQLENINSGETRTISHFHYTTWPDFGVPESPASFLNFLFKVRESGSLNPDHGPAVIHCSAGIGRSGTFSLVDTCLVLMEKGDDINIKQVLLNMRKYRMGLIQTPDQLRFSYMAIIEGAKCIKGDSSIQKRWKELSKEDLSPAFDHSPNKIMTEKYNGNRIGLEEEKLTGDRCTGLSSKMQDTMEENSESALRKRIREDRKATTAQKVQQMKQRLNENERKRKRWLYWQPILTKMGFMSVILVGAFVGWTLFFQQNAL
inactive: nilotinib 0 | [1] 0.026 | dasatinib -0.026 | [2] -0.041 | [3] 0.014 | quisinostat -0.067 | tipifarnib -0.001 | [4] 0.025 | [5] 0.006 | [6] -0.005

PHACTR4 isoform 2 (UniProt Q8IZ21)
inactive: nilotinib 0.005 | [1] -0.004 | dasatinib 0.022 | [2] -0.016 | [3] 0.012 | quisinostat -0.017 | tipifarnib -0.015 | [4] -0.006 | [5] -0.002 | [6] -0.027

PPIE (UniProt Q9UNP9)
UniProt Q9UNP9, sequence (Q9UNP9 whole entry, looked up): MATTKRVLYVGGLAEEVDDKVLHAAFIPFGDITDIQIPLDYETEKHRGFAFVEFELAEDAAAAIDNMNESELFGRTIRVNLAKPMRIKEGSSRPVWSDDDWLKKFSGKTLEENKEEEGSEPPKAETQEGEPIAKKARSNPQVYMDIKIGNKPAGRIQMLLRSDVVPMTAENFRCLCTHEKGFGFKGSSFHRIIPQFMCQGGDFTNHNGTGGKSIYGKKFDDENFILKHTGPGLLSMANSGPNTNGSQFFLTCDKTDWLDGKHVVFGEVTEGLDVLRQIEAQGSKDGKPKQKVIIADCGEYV
inactive: nilotinib -0.027 | [1] 0.017 | dasatinib -0.017 | [2] -0.01 | [3] -0.016 | quisinostat -0.091 | tipifarnib -0.003 | [4] -0.018 | [5] 0.04 | [6] -0.034
